# ± gives the standard deviation.
# Experiments:
# Settings in all cases: modulator concentration 10 µM
# [1] = test system: RAW-Dual (murine macrophage reporter line); assay: NF-kB reporter (SEAP) activity fold change vs agonist alone; higher = enhanced NF-kB activity
# In short: (§1)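 RAW-Dual murine macrophage reporter cells were plated at 50 000 per well in 384-well plates, pin-transferred compound to 10 μM final, and pre-incubated for 1 hour at 37 °C before a PRR agonist was added and the cells incubated overnight. NF-κB activity was read from supernatant SEAP with QUANTI-Blue at 620 nm absorbance, and IRF activity from Lucia luciferase with QUANTI-Luc by luminescence. Each signal was expressed as fold change by dividing by the mean agonist-only control on the same plate. Two replicate plates were averaged, with errors obtained by propagation.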
# [2] = test system: RAW-Dual (murine macrophage reporter line); assay: IRF reporter (Lucia luciferase) activity fold change vs agonist alone; higher = enhanced IRF activity
# In short: as §1
# [3] = test system: RAW-Dual (murine macrophage reporter line); assay: viability score (confluency relative to resting cells, overnight) (fraction); higher = more viable, active = viable (0.7 or more)
# In short: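 RAW-Dual macrophages in 384-well plates were incubated overnight with compound, final concentration 10 μM. Confluency images from IncuCyte were processed in IncuCyte software into two masks covering all imaged wells. The viability score is each well's confluency relative to resting cells, and a compound met the cutoff when both masks exceeded 70% of resting cells.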
# [4] = agonist: CpG ODN 1826 0.5 ug/mL
Structure (SMILES),"NF-kB reporter [1, 4]",NF-kB reporter ([1]; agonist: LPS 0.1 ug/mL),NF-kB reporter ([1]; agonist: MPLA […]),IRF reporter ([2]; agonist: 3'3'-cGAMP 10 ug/mL),IRF reporter ([2]; agonist: LPS 0.1 ug/mL),IRF reporter ([2]; agonist: MPLA […]),viability score [3]
CC(C)(C)NCC(O)COc1cccc2c1CCC(=O)N2.Cl (configuration not stated),1.14 ± 0.17,1.12 ± 0.25,1.03 ± 0.12,0.941 ± 0.037,1.33 ± 0.26,1.03 ± 0.19,0.995 (active)
Cc1[nH]c(/C=C2\C(=O)Nc3ccccc32)c(C)c1CCC(=O)O,0.716 ± 0.18,0.853 ± 0.11,0.812 ± 0.048,0.618 ± 0.021,0.956 ± 0.24,0.98 ± 0.18,0.993 (active)
O=C(NCCOc1cccc2ccccc12)Nc1cc(F)c(F)cc1Cl,0.945 ± 0.11,1.06 ± 0.14,0.854 ± 0.053,0.886 ± 0.027,1.14 ± 0.17,0.878 ± 0.24,1.01 (active)
COC(=O)C1=C(C)N(c2ccc(F)cc2)C(=O)C1,1 ± 0.092,0.811 ± 0.08,0.813 ± 0.071,0.516 ± 0.025,0.865 ± 0.068,0.505 ± 0.065,1.01 (active)
Clc1ccc(Nc2nc(Nc3ccc(Cl)cc3)nc(N3CCOCC3)n2)cc1,0.794 ± 0.072,0.902 ± 0.068,1.1 ± 0.15,0.805 ± 0.12,1.26 ± 0.23,1.37 ± 0.45,1.03 (active)
CCOCCOC(=O)C1=C(C)NC2=C(C(=O)CCC2)C1c1coc2ccc(C)cc2c1=O (configuration not stated),0.973 ± 0.083,0.961 ± 0.12,0.993 ± 0.12,1.01 ± 0.029,1.41 ± 0.14,1.18 ± 0.11,1.01 (active)
Cc1cc(OC2CN(C(=O)Cn3cnc4ccccc43)C2)cc(=O)n1C1CC1,1.16 ± 0.11,1.09 ± 0.099,0.97 ± 0.026,1 ± 0.04,1.06 ± 0.06,0.955 ± 0.092,0.997 (active)
O=C(OCCN1CCCCC1)c1ccc(O)cc1,1.01 ± 0.081,1.06 ± 0.07,1.03 ± 0.04,1.08 ± 0.077,1.03 ± 0.047,1.07 ± 0.18,1 (active)
Cc1c(Cl)cccc1Nc1ccccc1C(=O)O,1.16 ± 0.17,1.14 ± 0.3,0.887 ± 0.052,0.938 ± 0.043,1.34 ± 0.26,1.13 ± 0.28,1 (active)
COc1c(C)c2c(c(O)c1CC=C(C)CCC(=O)O)C(=O)OC2,0.695 ± 0.23,0.118 ± 0.008,0.367 ± 0.023,0.287 ± 0.0097,1.16 ± 0.15,1.55 ± 0.16,0.547 (inactive)
O=C(C1COCC(=O)N1Cc1ccccc1)N1CCN(c2cccc(Cl)c2)CC1 (configuration not stated),1.01 ± 0.05,1.09 ± 0.089,1.08 ± 0.064,1.01 ± 0.051,1.24 ± 0.075,1.29 ± 0.11,1.01 (active)
CC[C@@H]([C@H](C)O)n1ncn(-c2ccc(N3CCN(c4ccc(OC[C@@H]5CO[C@@](Cn6cncn6)(c6ccc(F)cc6F)C5)cc4)CC3)cc2)c1=O,0.947 ± 0.14,0.893 ± 0.068,1.07 ± 0.1,1.1 ± 0.055,1.18 ± 0.091,1.36 ± 0.12,1.02 (active)
CCC(C)(C)C(=O)O[C@H]1C[C@@H](C)C=C2C=C[C@H](C)[C@H](CC[C@@H]3C[C@@H](O)CC(=O)O3)[C@H]21,2.33 ± 0.12,1.54 ± 0.13,1.82 ± 0.084,0.599 ± 0.061,0.747 ± 0.062,0.639 ± 0.17,0.219 (inactive)
CCOC(=O)C(Oc1ccc2c(c1)oc(=O)c1cc(OC)ccc12)c1ccccc1 (configuration not stated),1.04 ± 0.062,0.998 ± 0.13,0.929 ± 0.025,0.977 ± 0.04,1.02 ± 0.089,1.11 ± 0.21,1 (active)
CC(C)C1=NN2C(=N)C(=Cc3ccc(-c4ccccc4[N+](=O)[O-])o3)C(=O)N=C2S1,0.927 ± 0.078,0.953 ± 0.065,0.944 ± 0.066,0.89 ± 0.043,1.48 ± 0.22,1.06 ± 0.22,1.01 (active)
CN(C)CCC(c1ccc(Cl)cc1)c1ccccn1.O=C(O)/C=C\C(=O)O (configuration not stated),1.02 ± 0.14,1.08 ± 0.23,1.1 ± 0.13,0.799 ± 0.042,1.23 ± 0.14,1.11 ± 0.085,0.995 (active)
CC1=NN(c2ccc(Cl)cc2)C(=O)C1=Cc1c(C)nn(-c2ccc(C)cc2C)c1O,1.01 ± 0.13,0.866 ± 0.097,0.944 ± 0.051,0.891 ± 0.031,1.06 ± 0.085,1.15 ± 0.17,0.998 (active)
c1ccc(CCn2c3ccccc3c3nnc(SCCN4CCCCC4)nc32)cc1,0.232 ± 0.018,1.05 ± 0.061,1.02 ± 0.061,0.81 ± 0.075,1.57 ± 0.17,1.57 ± 0.11,1.01 (active)
Cc1cc(O)nc(NN)n1,1.06 ± 0.087,1.01 ± 0.062,1.02 ± 0.033,0.983 ± 0.054,0.971 ± 0.13,0.861 ± 0.13,0.999 (active)
O=C(Nc1ccc([N+](=O)[O-])cc1Cl)c1cc(Cl)ccc1O [Prestw-40],1.12 ± 0.28,0.92 ± 0.052,0.938 ± 0.068,0.873 ± 0.064,1.12 ± 0.24,0.832 ± 0.13,1.01 (active)
FC(F)(F)c1ccc(CNc2ccc(Cc3c[nH]c4ncc(Cl)cc34)cn2)cn1,0.154 ± 0.011,0.281 ± 0.028,0.378 ± 0.02,0.0391 ± 0.0019,0.335 ± 0.13,0.202 ± 0.083,0.978 (active)
CC(C)c1ccc(OCC(=O)NCc2nnc3n2CCC(C(F)(F)F)C3)cc1 (configuration not stated),1.24 ± 0.094,1.05 ± 0.08,0.988 ± 0.06,0.99 ± 0.074,1.1 ± 0.075,1.05 ± 0.13,0.996 (active)
CCC1(O)C(=O)OCc2c1cc1n(c2=O)Cc2cc3cc(O)ccc3nc2-1 (configuration not stated),2.02 ± 0.62,1.28 ± 0.11,2.19 ± 0.4,2.67 ± 0.16,2.12 ± 0.24,1.89 ± 0.32,0.851 (active)
O=C(CSc1nnc(COc2ccc(Cl)cc2)o1)N1CCCc2ccccc21,0.883 ± 0.044,1.12 ± 0.11,0.853 ± 0.086,0.885 ± 0.044,0.823 ± 0.05,0.866 ± 0.29,1.01 (active)
Cc1cccc(C(=O)NC(Nc2ccccc2C(F)(F)F)C(Cl)(Cl)Cl)c1 (configuration not stated),0.896 ± 0.079,1.05 ± 0.077,1.22 ± 0.23,0.948 ± 0.05,1.22 ± 0.2,1.26 ± 0.4,1.01 (active)
Cc1c(N=Cc2cc([N+](=O)[O-])ccc2O)c(=O)n(-c2ccccc2)n1C,0.911 ± 0.055,0.995 ± 0.061,0.907 ± 0.089,0.917 ± 0.03,1.34 ± 0.15,1.18 ± 0.2,0.999 (active)

# Source: the supplement of paper PMC10646978
